# Active and inactive are the calls of the source. Unless noted, how the calls were made is not given here.
# What was measured:
# [1] = resazurin metabolic signal in HepG2 cells – cell-based, resazurin fluorescence, 24 h, PK04 Diversity Set, profiling panel (AID 1172); conditions: HepG2 viability, higher = more signal
# [2] = budding yeast growth changes without added modifier – OD600, strain BY4716, 24 h, basal condition, primary screen (AID 1173); conditions: S. cerevisiae BY4716 growth, OD600, 24 h; higher = more signal, called active from +8 up or from −8 down
# [3] = viability profiling in MM1S myeloma cells – cell-based, resazurin fluorescence, basal, 24 h, PK04 Diversity Set, profiling panel (AID 1174); conditions: higher = more signal, called active from +8 up or from −8 down;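 further: MM1S multiple myeloma cell line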
# [4] = biological target: Dihydroorotate dehydrogenase (quinone), mitochondrial (Plasmodium falciparum (isolate 3D7)) (UniProt Q08210); test: inhibition of P. falciparum DHODH – biochemical, C-terminal His tag, absorbance 600 nm, primary screen (AID 1175); conditions: PfDHODH enzyme, DCIP absorbance 600 nm; higher = more signal, called active from +8 up or from −8 down;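 further: recombinant parasite enzyme with a five histidine tag at its C terminus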
# Chain of Dihydroorotate dehydrogenase (quinone), mitochondrial (Plasmodium falciparum (isolate 3D7)) (Q08210 whole entry, looked up): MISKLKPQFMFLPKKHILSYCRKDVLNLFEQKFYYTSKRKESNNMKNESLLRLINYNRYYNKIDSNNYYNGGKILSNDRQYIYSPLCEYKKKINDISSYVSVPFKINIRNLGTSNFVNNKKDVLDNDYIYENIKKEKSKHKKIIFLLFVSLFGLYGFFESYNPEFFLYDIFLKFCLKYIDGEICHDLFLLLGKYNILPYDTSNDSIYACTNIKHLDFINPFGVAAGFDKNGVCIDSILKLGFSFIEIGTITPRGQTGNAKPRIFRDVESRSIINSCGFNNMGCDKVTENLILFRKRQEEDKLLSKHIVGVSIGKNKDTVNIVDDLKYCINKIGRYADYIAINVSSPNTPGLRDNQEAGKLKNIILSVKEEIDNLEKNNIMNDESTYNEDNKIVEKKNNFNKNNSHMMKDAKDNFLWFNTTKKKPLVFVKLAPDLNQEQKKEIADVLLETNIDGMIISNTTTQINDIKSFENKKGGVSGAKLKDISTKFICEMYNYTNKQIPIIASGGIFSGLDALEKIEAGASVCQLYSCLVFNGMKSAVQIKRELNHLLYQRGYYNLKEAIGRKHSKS
# [5] = inhibition of PAO1 biofilm formation – strain PAO1, LB-PBS medium, absorbance 600 nm, primary screen (AID 1176); conditions: P. aeruginosa PAO1 growth/biofilm, A600, 12 h; higher = more signal
# [6] = growth modulation of vineyard yeast isolate – strain RM11-1a, OD600, basal, 24 h, primary screen (AID 1177);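 further: cultures grown under basal conditions with no added stressor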; conditions: S. cerevisiae RM11-1a growth, OD600, 24 h; higher = more signal, called active from +8 up or from −8 down
# [7] = growth of efflux-deficient E. coli DRC39 – strain DRC39, OD650, 24 h, E. coli filamentation inducers, primary screen (AID 1178);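 further: growth measured as culture turbidity by optical density at 650 nm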; conditions: E. coli DRC39 acrAB, higher = more signal, called active from +8 up or from −8 down
# [8] = growth of efflux-deficient E. coli DRC39 – strain DRC39, OD650, 48 h, E. coli filamentation inducers, primary screen (AID 1179);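 further: screen aims at cell division blockers that make cells filament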; conditions: E. coli DRC39 delta-acrAB growth, higher = more signal, called active from +8 up or from −8 down
# [9] = viability profiling in RPMI8226 myeloma cells – cell-based, resazurin fluorescence, basal, 24 h, PK04 Diversity Set, profiling panel (AID 1180); conditions: higher = more signal;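 further: RPMI8826 multiple myeloma cell line at 5000 cells per well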
# [10] = biological target: E3 ubiquitin-protein ligase XIAP (Homo sapiens) (UniProt P98170); test: small molecules binding XIAP protein – biophysical, small-molecule microarray, fluorescence 635 nm, primary screen (AID 1181); conditions: higher = more signal;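 further: score merges 667 nm emission and signal to noise over triplicate slides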
# Chain of E3 ubiquitin-protein ligase XIAP (Homo sapiens) (P98170 whole entry, looked up, the tested form may be a part): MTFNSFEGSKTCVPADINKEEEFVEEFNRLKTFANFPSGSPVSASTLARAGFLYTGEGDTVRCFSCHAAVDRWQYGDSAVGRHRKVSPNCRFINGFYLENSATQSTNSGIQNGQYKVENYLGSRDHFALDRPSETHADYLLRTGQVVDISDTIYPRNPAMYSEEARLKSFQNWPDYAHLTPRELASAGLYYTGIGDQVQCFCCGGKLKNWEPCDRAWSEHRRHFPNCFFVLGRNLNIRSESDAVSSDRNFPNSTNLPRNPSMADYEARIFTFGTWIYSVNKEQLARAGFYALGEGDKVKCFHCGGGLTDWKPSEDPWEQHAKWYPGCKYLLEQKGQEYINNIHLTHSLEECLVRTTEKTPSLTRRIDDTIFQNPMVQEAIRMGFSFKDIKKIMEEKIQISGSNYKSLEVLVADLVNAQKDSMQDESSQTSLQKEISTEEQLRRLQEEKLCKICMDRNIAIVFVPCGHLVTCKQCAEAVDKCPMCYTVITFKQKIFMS
# [11] = tested on: XIP peptide (Xip251-270) binding; test: XIP fragment 251-270 binding compounds – biochemical, small-molecule microarray, fluorescence 635/667 nm, 0.1 µg/mL protein, primary screen (AID 1182); conditions: fluorescent protein binding, 635 nm, higher = more signal, called active from +8 up or from −8 down
# XIP peptide (Xip251-270) = test: compounds binding XIP fragment 251-270 – biochemical, small-molecule microarray, fluorescence 635/667 nm, 0.5 µg/mL protein, primary screen (AID 1183); conditions: fluorescence 635 nm, higher = more signal
# [12] = blood-stage malaria parasite viability loss – strain 3D7, DAPI fluorescence, 100 nL, primary screen (AID 1184);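 further: parasites grown inside human red blood cells in medium with human serum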; conditions: P. falciparum 3D7 growth, 3 d, higher = more signal
# [13] = biological target: Homeobox protein Hox-A13 (Mus musculus) (UniProt Q62424); test: disruptors of Hoxa13 oligonucleotide interaction – biochemical, fluorescence polarization, labeled oligonucleotide, primary screen (AID 1185); conditions: Hoxa13:DNA binding, 15 min, higher = more signal, called active from +8 up or from −8 down
# Chain of Homeobox protein Hox-A13 (Mus musculus) (Q62424 whole entry, looked up): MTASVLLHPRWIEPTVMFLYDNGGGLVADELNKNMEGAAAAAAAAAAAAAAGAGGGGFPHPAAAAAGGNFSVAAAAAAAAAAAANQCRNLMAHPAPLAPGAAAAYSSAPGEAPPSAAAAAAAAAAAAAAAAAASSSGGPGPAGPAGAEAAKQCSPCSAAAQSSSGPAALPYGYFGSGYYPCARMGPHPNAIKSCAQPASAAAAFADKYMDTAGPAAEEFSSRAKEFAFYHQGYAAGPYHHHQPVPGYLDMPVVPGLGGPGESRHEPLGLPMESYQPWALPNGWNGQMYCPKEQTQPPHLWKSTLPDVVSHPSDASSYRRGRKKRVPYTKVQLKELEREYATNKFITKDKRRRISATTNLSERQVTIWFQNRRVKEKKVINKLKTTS
# [14] = blockers of DNA damage checkpoint Chk1 activation – imaging, HeLa, hydroxyurea, phospho-Chk1 antibody, percent positive cells, primary screen (AID 1186); conditions: hydroxyurea-induced phospho-Chk1 immunofluorescence imaging, higher = more signal
# [15] = blockers of DNA damage checkpoint Chk1 activation – imaging, HeLa, hydroxyurea, phospho-Chk1 nuclear intensity, primary screen (AID 1187); conditions: hydroxyurea-induced phospho-Chk1 immunofluorescence imaging, higher = more signal
SMILES,z-score [1],z-score [2],z-score [3],composite z-score [4],z-score [5],z-score [6],z-score [7],z-score [8],z-score [9],composite z-score [10],composite z-score [11],composite z-score (XIP peptide (Xip251-270)),z-score [12],z-score [13],z-score [14],z-score [15]
CCN(CC)c1ccc(N2CC=CC34O[C@@H]5/C=C\CCCOC(=O)C5[C@H]3C(=O)N(CCO)[C@@H]4C2=O)cc1 (stereo partly drawn),-1.46,0.245 (inactive),-0.0391 (inactive),0.174 (inactive),-0.606 (inactive),0.747 (inactive),-1.16 (inactive),-1.26 (inactive),0.547,0.56,0.482 (inactive),0.643,-1.52,-5.79 (inactive),0.225 (inactive),0.161 (inactive)
COCCCNC(=O)[C@@]1(Cc2ccccc2N=[N+]=[N-])N=C(c2ccc(OCCCO)cc2)O[C@H]1c1ccccc1N=[N+]=[N-],-0.993,-0.181 (inactive),-2.32 (inactive),1.21 (inactive),0.454 (inactive),1.83 (inactive),0.478 (inactive),-0.607 (inactive),-1.99,0.323,0.0041 (inactive),0.771,-2.43,-2.81 (inactive),-0.559 (inactive),-0.225 (inactive)
C=CCN(Cc1ccccc1)C(=O)C(c1cccs1)N(CCOCCO)C(=O)/C=C\C(=O)O (stereo not drawn),-0.393,-1.1 (inactive),0.666 (inactive),-1.37 (inactive),0.661 (inactive),-0.947 (inactive),0.441 (inactive),1.05 (inactive),0.463,0.223,-0.467 (inactive),-0.573,-0.205,-1.25 (inactive),-1.41 (inactive),-0.806 (inactive)
O=C1c2ccccc2[C@@]2(Cc3ccccc3N(CCN3CCOCC3)C2=O)[C@H](c2ccc(CO)cc2)N1Cc1ccccc1,-0.864,-0.187 (inactive),0.757 (inactive),-4.94 (inactive),0.168 (inactive),0.167 (inactive),0.839 (inactive),1.61 (inactive),0.386,-0.278,-0.178 (inactive),0.206,-0.119,-0.421 (inactive),-0.305 (inactive),-0.0278 (inactive)
Cc1ccc(S[C@]2(C(=O)NCC(C)C)CC(=O)N(Cc3cc(C(F)(F)F)cc(C(F)(F)F)c3)[C@@H]2c2ccc(CO)cc2I)cc1,-0.0295,-3.38 (inactive),-2.99 (inactive),-0.83 (inactive),-0.522 (inactive),-1.19 (inactive),-0.155 (inactive),-0.586 (inactive),-2.27,-0.17,0.861 (inactive),0.569,-0.433,-2.28 (inactive),0.208 (inactive),0.473 (inactive)
CC1CC/C=C\[C@H]2OC34C=CCN(Cn5nnc6ccccc65)C(=O)[C@H]3N(C(CO)C(C)C)C(=O)[C@@H]4C2C(=O)O1 (stereo partly drawn),0.913,0.673 (inactive),-1.29 (inactive),-0.64 (inactive),0.357 (inactive),-0.271 (inactive),0.465 (inactive),0.275 (inactive),0.0555,0.646,0.575 (inactive),0.212,-0.918,-5.58 (inactive),0.822 (inactive),0.71 (inactive)
C=CCOC(=O)[C@@H]1[C@H]2C(=O)O[C@H](c3ccccc3)[C@H](c3ccccc3)N2[C@H](c2ccc(OCCOC(=O)[C@@H]3C[C@@H]4C(=O)N5CCC[C@H]5C(=O)N4[C@@H]3c3ccc(O)cc3)cc2)[C@@]12C(=O)Nc1ccc(I)cc12,0.339,0.155 (inactive),-0.446 (inactive),-0.326 (inactive),2.65 (inactive),-0.468 (inactive),0.65 (inactive),1.72 (inactive),1.28,-0.059,0.393 (inactive),0.533,-1.85,1.38 (inactive),-0.946 (inactive),-0.3 (inactive)
COc1ccc(CCNC(=O)[C@@H]2c3ccccc3C(=O)N(C3Cc4ccccc4C3)[C@H]2c2ccc(CO)cc2)cc1,0.763,0.594 (inactive),-0.642 (inactive),0.441 (inactive),0.292 (inactive),0.205 (inactive),-0.195 (inactive),0.121 (inactive),-0.303,0.126,1.14 (inactive),0.219,-0.268,-3.47 (inactive),-0.222 (inactive),-0.28 (inactive)
CCCCCC1=C2CNC(CCC)(C(=O)OC)C=C2C(C)C1=O (stereo not drawn),-1.08,0.381 (inactive),-1.34 (inactive),-1.62 (inactive),0.796 (inactive),0.891 (inactive),0.0107 (inactive),0.56 (inactive),-0.888,0.347,0.455 (inactive),-0.0874,-0.175,-6.92 (inactive),0.138 (inactive),0.466 (inactive)
O=C1O[C@H](c2ccccc2)[C@H](c2ccccc2)N2[C@H]1[C@@H](C(=O)Nc1nc3ccccc3s1)[C@]1(C(=O)Nc3ccc(C#CC4(O)CCCCCC4)cc31)[C@H]2c1ccc(OCCO)cc1,-0.43,1.16 (inactive),-1.4 (inactive),-0.568 (inactive),4.15 (inactive),0.773 (inactive),-0.34 (inactive),-0.706 (inactive),-1.1,0.167,2.25 (inactive),0.663,-1.8,-0.979 (inactive),0.341 (inactive),0.346 (inactive)
COC(=O)[C@@]1(Cc2ccc(F)cc2)[C@H]2c3cc(C(=O)N4CCCC4)n(Cc4cc(C)n(C)n4)c3C[C@H]2CN1C(=O)c1ccccc1,-0.945,0.603 (inactive),-0.642 (inactive),-0.468 (inactive),0.964 (inactive),0.279 (inactive),-0.375 (inactive),-0.459 (inactive),-1.51,0.17,1.55 (inactive),0.759,-1.58,-3.99 (inactive),0.611 (inactive),0.53 (inactive)
CCCC#C[Si](O[C@H](CC)c1cn([C@H](CO)Cc2ccccc2)nn1)(C(C)C)C(C)C,0.442,-12.8 (active),0.11 (inactive),0.225 (inactive),0.0885 (inactive),0.852 (inactive),-0.281 (inactive),-0.154 (inactive),0.114,-0.121,0.149 (inactive),0.405,0.129,-0.713 (inactive),0.112 (inactive),-0.311 (inactive)
O=C1C2C=CC(C(O)c3c(F)cccc3Cl)N(Nc3ccccc3)C2C(=O)N1c1ccccc1 (stereo not drawn),0.947,-1.48 (inactive),-0.478 (inactive),0.693 (inactive),-0.131 (inactive),-0.679 (inactive),0.302 (inactive),1.28 (inactive),0.284,0.0975,0.469 (inactive),0.702,-0.342,-3.25 (inactive),0.653 (inactive),0.683 (inactive)
CN1C(=O)C2C=CC(C(O)C3=C[C@H]4C[C@@H](C3)C4(C)C)N(Nc3ccccc3)C2C1=O (stereo partly drawn),-0.3,0.0844 (inactive),-0.419 (inactive),-0.0435 (inactive),2.14 (inactive),0.602 (inactive),-0.328 (inactive),-0.369 (inactive),-0.52,-0.174,0.654 (inactive),0.151,0.821,-3.75 (inactive),-0.556 (inactive),-0.864 (inactive)
CCCCCN1CC=CC23O[C@@H]4/C=C\CCCOC(=O)C4[C@H]2C(=O)N(CCCO)[C@@H]3C1=O (stereo partly drawn),1.15,-1.26 (inactive),1.21 (inactive),-1.37 (inactive),0.661 (inactive),-1.32 (inactive),0.581 (inactive),0.025 (inactive),1.72,0.239,1.75 (inactive),0.772,-0.332,-5.09 (inactive),-0.297 (inactive),-0.426 (inactive)
COC(=O)C(CC#Cc1ccc2c(c1)[C@]1(C(=O)N2)[C@H](C(=O)O)[C@H]2C(=O)O[C@H](c3ccccc3)[C@H](c3ccccc3)N2[C@@H]1c1ccc(O)cc1)C(=O)OC,0.0521,0.183 (inactive),0.395 (inactive),-5.46 (inactive),1.03 (inactive),0.62 (inactive),0.569 (inactive),-0.0012 (inactive),-0.0124,-0.165,0.12 (inactive),0.713,0.49,-6.07 (inactive),-0.287 (inactive),-0.507 (inactive)
C=CCOC(=O)[C@@H]1[C@H]2C(=O)O[C@H](c3ccccc3)[C@H](c3ccccc3)N2[C@H](c2ccc(OCCOC(=O)[C@@H]3C[C@@H]4C(=O)N[C@@H](CCCC[N+](C)(C)C)C(=O)N4[C@@H]3c3cccc(OCCO)c3)cc2)[C@@]12C(=O)Nc1ccc(I)cc12,1.34,-1.21 (inactive),-0.669 (inactive),-5.39 (inactive),1.18 (inactive),1.98 (inactive),-0.62 (inactive),-0.659 (inactive),-0.847,-0.126,1.18 (inactive),0.786,0.0875,6.23 (inactive),-0.558 (inactive),0.16 (inactive)
COCCOC(=O)N1C(=O)[C@@]2(c3cc(C#Cc4ccc(OC)cc4)ccc31)[C@H](C(=O)N1CCCCCCC1)[C@H]1C(=O)O[C@H](c3ccccc3)[C@H](c3ccccc3)N1[C@@H]2c1ccc(OCCO)cc1,0.73,0.777 (inactive),1.15 (inactive),-1.37 (inactive),3.3 (inactive),0.262 (inactive),1.11 (inactive),2.25 (inactive),0.425,0.47,2.79 (inactive),0.635,-2,-15.8 (active),-0.442 (inactive),-0.617 (inactive)

# From PubChem BioAssay
